Bioassay records: PubChem, National Center for Advancing Translational Sciences (NCATS)
Vif-APOBEC3G blk = qHTS for Inhibitors of Vif-A3G Interactions: qHTS; DNA dC->dU-editing enzyme APOBEC-3G (Homo sapiens), Q9HC16; HeLa A3G-eYFP + Vif (tagged APOBEC3G with the HIV-1 protein that degrades it), YFP fluorescence, overnight; Potency, µM (top dose mostly 46.1 µM), without a hit: top-dose activity, negative = active, hits mostly inhibitors; 410,000 compounds, 0.076% hits; AID 602310, 2012; further: potency means the concentration at half of the fitted maximal effect; on the % scale 0 is the no-effect control and ±100 the full control effect; nearly all actives have a fitted effect of over 60% in size
Target sequence (Q9HC16 whole entry, looked up): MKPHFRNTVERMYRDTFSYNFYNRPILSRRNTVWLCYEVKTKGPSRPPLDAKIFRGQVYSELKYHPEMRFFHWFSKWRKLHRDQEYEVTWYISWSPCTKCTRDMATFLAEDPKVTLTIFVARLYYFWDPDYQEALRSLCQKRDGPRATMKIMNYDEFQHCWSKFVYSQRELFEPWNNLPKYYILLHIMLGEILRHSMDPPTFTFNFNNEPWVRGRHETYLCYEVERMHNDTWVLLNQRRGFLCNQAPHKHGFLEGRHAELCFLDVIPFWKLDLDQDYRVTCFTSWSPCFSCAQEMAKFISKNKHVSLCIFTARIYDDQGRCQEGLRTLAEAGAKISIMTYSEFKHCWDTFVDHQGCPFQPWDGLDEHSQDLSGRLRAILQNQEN
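Read-out is eYFP fluorescence (Ex 488/Em 500-530) from Vif-expressing HeLa A3G-eYFP cells; more signal means A3G escaped Vif-mediated degradation. Cells plated overnight, compound pinned in, incubated overnight at 37 deg C.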
Giardia kill = Small Molecules that selectively kill Giardia lamblia: qHTS; Giardia lamblia trophozoite viability; activity change, % at 7.66 µM, hits read low; 340,000 compounds, 0.15% hits; AID 540267, 2011; in the data active means activity change below about -80%; inconclusive means between about -30% and that limit;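 further: parasites exposed to compound for two days anaerobically before the ATP read; on the % scale 0 is the no-effect control and ±100 the full control effect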
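Killing of trophozoites was scored by loss of ATP luminescence after a 48 hrs anaerobic exposure to compounds at 37 deg C, using 100 cells per well.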
Vif-A3F inh = qHTS for Inhibitors of Vif-A3F Interactions: qHTS; AID 602313, 2012; Potency, µM (doses to about 46.1 µM), inactives show at the highest dose activity, negative = active; 390,000 compounds, 0.2% hits; HeLa A3F-eYFP + Vif (tagged APOBEC3F with the HIV-1 protein that degrades it), YFP fluorescence increase; further: potency means the concentration at half of the fitted maximal effect; % of control where 0% means no effect; nearly all actives have a fitted effect of over 65% in size
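HeLa cells stably expressing A3F-eYFP plus Vif, plated and incubated overnight at 37 deg C, then exposed to compounds overnight at 37 deg C. Blocked degradation read as raised yellow fluorescence (Ex 488/Em 500-530).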
SW480 rerep = A quantitative high throughput screen for small molecules that induce DNA re-replication in SW480 colon adenocarcinoma cells; Potency, µM (titrated, usually from 46.1 µM), for inactives: at the top dose re-replication activation, usual class: activators; 340,000 compounds, 1.8% hits; AID 624297, 2012; SW480 DNA re-replication, Hoechst DNA content imaging, 48 h; further: potency means the concentration at half of the fitted maximal effect; % of control where 0% means no effect; nearly all actives have a fitted effect of over 55% in size
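Treated cells incubate 48 hr (37 C, 5% CO2), are stained 40 min with Hoechst, and nuclear fluorescence is enumerated; a rise in nuclei with high DNA signal marks re-replication.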
MCF10A rereplic = A quantitative high throughput screen for small molecules that induce DNA re-replication in MCF 10a normal breast cells | MCF 10A DNA re-replication, Hoechst nuclear intensity, 48 h | Potency, µM (top dose mostly 46.1 µM), without a hit: top-dose activity, positive = re-replication, most hits filed as activators | 350,000 compounds, 2.9% hits; further: potency means the concentration at half of the fitted maximal effect; % of control where 0% means no effect; nearly all actives have a fitted effect of over 50% in size
IL1B secr inh = qHTS for Inhibitors of Inflammasome Signaling: IL-1-beta AlphaLISA Primary Screen; THP-1 LPS/ATP IL-1B secretion, AlphaLISA, 16 h; active compounds read low; activity change, % at 57.5 µM; 360,000 compounds, 4.7% hits; AID 743279, 2014; in the data active means activity change below about -50%; inconclusive means mostly about -30% to -49%; further: on the % scale 0 is the no-effect control and ±100 the full control effect
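THP-1 cells pretreated 1 hr with compounds (up to 57.5 uM final), then stimulated with LPS (250 ng/mL final) plus ATP (1.25 mM final); secreted IL-1B measured by AlphaLISA after 16 hr, decreased signal indicating inhibition.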
An asterisk follows results filed as active; ? = inconclusive; . = not tested or not shown. This is a sample that favours compounds with a hit; in the whole collection about 6.9% have one here. Unless noted, the call rests on the fitted dose curve; in most records, active means well fitted curve in the direction sought with a large enough effect; inconclusive means small, poorly fitted or top-dose-only effect, or another doubt; inactive means no such curve, though single readings can be large; an effect the other way counts as inactive or inconclusive.

SMILES | Vif-APOBEC3G blk | Giardia kill | Vif-A3F inh | SW480 rerep | MCF10A rereplic | IL1B secr inh
Cc1ccc(S(=O)(=O)n2nc(C)cc2C)cc1 | 0% | 14 | -6% | -3% | ? | -2
CCCCCC(=O)Nc1nc(C)c(-c2csc(Nc3ccccc3OC)n2)s1 | -8% | 9 | 10% | -10% | ? | -8
CCOC(=O)[C@H]1[C@H]2COc3ccc(Br)cc3[C@H]2N2C(=O)CN(Cc3ccc(C)cc3)C(=O)[C@@]12C | 5% | 15 | -18% | ? | ? | -59*
Cc1oc(C(C)(C)C)cc1C(=O)N1CCN(C(c2ccccc2)c2ccccc2)CC1 | -3% | 44 | -3% | ? | 12µM* | -68*
O=C(NCCCN1CCN(c2ccccc2)CC1)c1cc2c(s1)-c1ccccc1OC2 | -2% | . | 5% | . | . | .
C#CCOCCOCCOCCNc1nc(N2CCN(C(=O)CCCCCCCCCCNC(=O)[C@H]([C@@H](C)CC)n3cc(CCCCCN)nn3)CC2)nc(N2CCN(C(=O)CCCCCCCCCCNC(=O)[C@H](CCCCN)n3cc(CCCC(=O)O)nn3)CC2)n1 | -17% | 8 | 0% | 2% | -14% | -88*
O=C(c1cc(-c2ccncc2)nc2ccccc12)N1CCN(Cc2ccccc2)CC1 | -2% | -4 | 4% | -5% | 16% | -60*
O=C(NC1CCCCCC1)C1CCC(CNS(=O)(=O)c2cccc3cccnc23)CC1 (configuration not stated) | 0% | . | . | . | . | .
CN=c1scc(-c2ccccc2F)n1/N=C/c1ccc[nH]1 | -5% | ? | ? | 23% | ? | ?
CC(C)C[C@@H](CN1CCCC1CN1C(=S)NC[C@@H]1Cc1ccc(O)cc1)N1C[C@H](Cc2ccc(O)cc2)N(CC2CCCCC2)C1=S (some centres not stated) | -19% | -4 | 7% | ? | 7.3µM* | -87*
O=C(/C=C/c1c(Cl)cccc1Cl)n1cccn1 | -23% | -3 | -27% | 11% | ? | -52*
CC(=O)c1ccc(NC(=O)CSc2nc(=O)n(Cc3ccccn3)c3c2CCC3)cc1 | 2% | . | 2% | . | . | .
Cc1ccc(C)c(NC(=O)c2cc(=O)c3cc(C)cc(C)c3o2)c1 | 2% | . | 0% | . | . | .
CC(C)n1c(=S)[nH]c2scc(-c3cccs3)c2c1=O | -11% | -16 | 1% | -2% | 6.5µM* | 98
CCOC(=O)C(=CNc1cc(C(F)(F)F)ccc1N1CCOCC1)C(=O)OCC | 3% | 6 | 1% | -29% | 0% | -53*
Cc1ccc(CNC(=O)CN2C(=O)COc3ccc(S(=O)(=O)Nc4ccccc4)cc32)cc1 | -2% | . | -1% | . | . | .
COc1cccc(CN(C)C(=O)CNC(=O)c2sc3ccccc3c2Cl)c1OC | 2% | 0 | 0% | -4% | ? | -51*
CCC(C)NC(=O)c1sc2nc(C)c(C(=O)Nc3ccc(C)cc3C)c(-c3ccc(NC(C)=O)cc3)c2c1N (configuration not stated) | 2% | . | 2% | . | . | .
COc1ccc(S(=O)(=O)N2CCN(C(=O)c3ccc([N+](=O)[O-])o3)CC2)cc1 | ? | ? | -10% | ? | ? | -82*
Cc1cc(C(O)c2ncc(-c3cccc4ccccc34)[nH]2)ccc1F (configuration not stated) | -27% | . | . | . | . | -14
O=C1C=C(NCc2ccc(Cl)cc2)CC(c2ccco2)C1 (configuration not stated) | -19% | 16 | -10% | 1% | ? | -2
CCOc1ccc(S(=O)(=O)NCc2ccccc2Cl)cc1C(N)=O | 1% | -4 | 6% | -8% | -1% | -58*
COc1ccc(CCNC(=O)c2c([S-])n(-c3ccc(C)cc3)c3cccc[n+]23)cc1 | 0% | 3 | 13% | ? | 11% | -52*
Cc1ccc(C(=O)Nc2ccc(Nc3ccccc3)cc2)cc1C | 4% | 3 | 8% | ? | 13% | -69*
CCSc1nc2n(n1)C(c1ccc(CC)cc1)C(C(=O)Nc1ccccc1OC)=C(C)N2 (configuration not stated) | -3% | . | -10% | . | . | .
SMILES | Vif-APOBEC3G blk | Giardia kill | Vif-A3F inh | SW480 rerep | MCF10A rereplic | IL1B secr inh
CCc1cccc(NC(=O)C2CCCN(c3ncnc4onc(-c5ccc(F)cc5)c34)C2)c1 (configuration not stated) | -10% | . | -4% | . | . | .
CCC1CCC/C1=N\NC(=O)c1ccccc1Cl (configuration not stated) | 0% | 9 | 5% | -9% | ? | .
O=C(/C=C/c1ccccc1)Nc1cccc(S(=O)(=O)Nc2ccccc2F)c1 | 2% | -2 | 0% | 11% | ? | -54*
C/C(=N\Nc1nc2ccccc2[nH]1)c1ccc(C)o1 | -3% | 23 | 9% | 0% | 8% | -81*
CCOC(=O)C(NC(=O)Nc1ccc(F)cc1)(OCC)C(F)(F)F (configuration not stated) | -1% | -4 | -16% | -5% | 4% | 16
CC[n+]1c(/C=C2\C=C(C)CC(C)(C)C2)sc2ccccc21 | -16% | -16 | -16% | ? | ? | -60*
COc1cc(-c2ccc(NC(C)=O)c(OC)c2)ccc1NC(C)=O | 3% | 25 | -5% | 0% | 9% | -3
CCc1ccc2oc(C(=O)NCCc3ccc(OC)c(OC)c3)cc(=O)c2c1 | -2% | . | 1% | . | . | .
Cc1ccccc1-c1nc(CN2CCC(C(=O)NCCCN3CCCC(C)C3)CC2)c(C)o1 (configuration not stated) | 6% | 43 | 3% | 21µM* | 7% | .
O=c1[nH]c2cc3c(cc2cc1C(c1nnnn1Cc1ccccc1)N1CCCc2ccccc21)OCO3 (configuration not stated) | -4% | -6 | -6% | 17% | 3.7µM* | 28
C#CCOCCOCCOCCNc1nc(N2CCN(C(=O)CCCCCCCCCCNC(=O)[C@H](CCCCN)n3cc(CCCC(=O)O)nn3)CC2)nc(N2CCN(C(=O)CCCCCCCCCCNC(=O)[C@@H]([C@H](C)O)n3cc(C)nn3)CC2)n1 | -7% | -18 | 0% | -15% | ? | 0
CC(C)OC(=O)Cc1nc2sc(-c3ccccc3)cc2c(=O)[nH]1 | -22% | 22 | -3% | -1% | 14% | -19
Cc1cc(C)c2nc(N3CCN(C(=O)c4cccs4)CC3)sc2c1 | 0% | -7 | 9% | -449% | ? | -70*
Cc1ccc2nc(N3CCN(C(=O)c4cccs4)CC3)c(C#N)cc2c1 | 0% | -2 | 8% | 13% | ? | -59*
CCC(C)N(C(=O)CSc1ncnc2sccc12)C1CCS(=O)(=O)C1 (configuration not stated) | 0% | 2 | -7% | 0% | -2% | 0
CN(C)/C=N/C1=C(C#N)C(c2cccs2)c2ccc3ccccc3c2O1 (configuration not stated) | ? | 12 | -9% | 5.2µM* | ? | 85
